# Data taken from publication PMC5540273 (PLoS ONE, 2017).
# Tests used:
# MST3 = tested on: T1, MST3
# T1 construct: gene STK24
# MRCKB = tested on: T2, MRCKB
# T2 construct: gene CDC42BPB
# MST1 = tested on: T3, MST1
# T3 construct: gene STK4
# NDR1 = tested on: T4, NDR1
# T4 construct: gene STK38
# 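Note: kd values determined as follow-up on hits from a single-replicate KINOMEscan panel screen.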
smiles,measurement,setting,value
Cn1ccc2ncnc(Oc3ccc(NC(=O)Nc4ccccc4)cc3)c21,Kd,PDGFRA,25 nM
same,Kd,PDGFRB,16 nM
O=C(Nc1n[nH]c2cc(-c3cccc(F)c3F)ccc12)C1CC1 [SB-733894],Kd,MYLK2,92 nM
COc1cc(Nc2nccc(N3CCC(NC(=O)Nc4cc(C)ccc4C)C3)n2)cc(OC)c1OC (stereo not shown) [GSK1379762],Kd,NEK5,2300 nM
O=C(O)COc1ncnc2cc(-c3ccc4[nH]ncc4c3)sc12,Kd,NEK3,210 nM
CS(=O)(=O)c1ccc(-c2c(-c3ncn[nH]3)sc(N3CCOCC3)c2C#N)cc1,Kd,MST3,> 10000 nM
Cc1cccc(-c2nc(C)cc(Nc3ccncc3)n2)n1 [GSK257997],Kd,MRCKB,580 nM
O=C1NC(=O)C(N2CCc3ccccc32)=C1c1ccccc1Cl [SB-373598],Kd,MST1,> 10000 nM
same,Kd,PAK3,> 10000 nM
Fc1cc(Cl)ccc1Nc1ccnc2cc(I)ccc12 [GW551191],Kd,MST1R,> 10000 nM
same,Kd,PDGFRB,410 nM
COC(=O)c1c(-c2ccccc2)c2cc(C(=O)O)ccc2c(=O)n1Cc1ccccc1,Kd,PDGFRB,75 nM
CS(=O)(=O)c1ccc(-c2nc3n(c2-c2ccncc2)CCC3)cc1 [SKF-105942],Kd,PAK6,> 10000 nM
Cc1ccc(NC(=O)Nc2cccc(Cl)c2)cc1-c1ccc(C(=O)Nc2ccncc2)cc1 [GSK1398468],Kd,MYO3A,> 10000 nM
same,Kd,PDGFRB,50 nM
O=C(Nc1n[nH]c2nc(-c3nccs3)c(Br)cc12)C1CC1 [SB-742251],Kd,MYLK2,160 nM
COc1ccc2nc(-c3cccc(C)n3)nc(Nc3ccncc3)c2c1 [GSK204919],Kd,MRCKB,520 nM
Cc1ccc(C(=O)Nc2ccc(Nc3ccnc4cc(-c5ccccn5)ccc34)cc2O)cc1.Cl [GW440146],Kd,PDGFRB,480 nM
CC(=O)Nc1nc2cnc(Nc3cc(NC(=O)c4cccc(CCC#N)c4)ccc3C)nc2s1,Kd,PDGFRA,> 10000 nM
same,Kd,PDGFRB,> 10000 nM
CCn1c(-c2ccccn2)nc2cnccc21 [SB-736398],Kd,NEK1,> 10000 nM
same,Kd,PDPK1,> 10000 nM
CC(C)(C)c1ccc(C(=O)Nc2cn3cc(-c4cccnc4)ccc3n2)cc1,Kd,PDGFRB,220 nM
Cn1ccc2ncnc(Oc3ccc(Nc4nc5ccccc5[nH]4)cc3)c21,Kd,NEK4,> 10000 nM
CC(C)(C)c1ccc(C(=O)Nc2cn3cc(Cl)ccc3n2)cc1,Kd,NDR1,> 10000 nM
CSc1nn2c(=O)cc(N3CCOCC3)nc2n1Cc1cccc(C(F)(F)F)c1C [GSK2363608],Kd,MST4,> 10000 nM
same,Kd,NEK2,> 10000 nM
Cc1ccc(NC(=O)Nc2cc(C(C)(C)C)nn2-c2ccccc2)cc1 [GSK1014915],Kd,PDGFRB,340 nM
O=C(Nc1n[nH]c2nc(-c3nccs3)c(Br)cc12)C1CCCC1 [SB-742609],Kd,MYLK2,130 nM
Cc1cccc(-c2nc(-c3ccc(S(C)(=O)=O)cc3)sc2-c2ccnc(NCCc3ccccc3)c2)c1,Kd,PDGFRA,550 nM
same,Kd,PDGFRB,68 nM
O=C(Nc1ccccc1)Nc1cccc(Oc2ccc3nccn3n2)c1,Kd,PDGFRA,3.6 nM
same,Kd,PDGFRB,1 nM
Fc1cc(Cl)ccc1Nc1ccnc2cc(-c3ccc(CN4CCCCC4)o3)ccc12 [GW560116],Kd,PDGFRB,210 nM
same,Kd,PDPK1,> 10000 nM
COC(=O)c1c(-c2ccccc2)c2cc(OC)ccc2c(=O)n1Cc1ccccc1,Kd,PDGFRB,110 nM
COc1ccc(CNC(=O)NC2CCN(c3ccnc(Nc4cc(OC)c(OC)c(OC)c4)n3)C2)cc1 (stereo not shown) [GSK1379748],Kd,NEK5,730 nM
Nc1ncnc2[nH]c(-c3ccccc3)nc12 [AH5015],Kd,MST1,> 10000 nM
same,Kd,PAK3,> 10000 nM
COc1cc2ncn(-c3cc(OCC4CCCO4)c(C(N)=O)s3)c2cc1OC (stereo not shown) [GSK204607],Kd,MYLK4,500 nM
CCCc1ccc(S(=O)(=O)NC2CCN(c3ccnc(Nc4ccc(F)cc4)n3)C2)cc1 (stereo not shown) [GSK1379715],Kd,NEK1,> 10000 nM
same,Kd,PDPK1,> 10000 nM
NC(=O)c1nnc2ccccc2c1N,Kd,NEK10,430 nM
